Measurements: PubChem BioAssay (Tox21)
Calls of active or inactive are those of the source. Where a call stands in place of a potency, no number is given. The call rests on the fitted dose curve; in most records, active means well fitted activation curve with a large enough effect in the repeat runs; inconclusive means weak or mixed curves; inactive means flat fitted curve, though single readings scatter.

test: A CellTox Green Cytotoxicity Assay to monitor cytotoxicity in HepG2 cells - 0 hour (AID 1224882); conditions: CellTox Green fluorescence; series mostly up to 76.8 µM; further: nearly all actives have a fitted effect of over 35% in size
Description: National Center for Advancing Translational Sciences [NCATS]
NIH Chemical Genomics Center [NCGC]
U.S. Environmental Protection Agency [EPA]
National Institutes of Environmental Health Sciences [NIEHS]
National Toxicology Program [NTP]
Cell-based models are critical for drug discovery. Determining the natural cytotoxic effects resulting from test compounds is an essential research activity. A CellTox Green Cytotoxicity Assay to monitor cytotoxicity in real time of continues cell culture during 40 hours of the compound treatment was used to screen Tox21 10K library compounds in HepG2 cells. CellTox Green Cytotoxicity Assay is a nonlytic, homogeneous, biofluorescent method to measure cytotoxicity in cell culture after experimental manipulation. The assay system uses a proprietary asymmetric cyanine dye that is excluded from viable cells but preferentially stains the dead cell's DNA. […] Viable cells produce no appreciable increases in fluorescence. Therefore, the fluorescence signal produced by the binding interaction with dead cell DNA is proportional to cytotoxicity.
The mixture of HepG2 cell suspension and reagents were dispensed at 600cells/6 ul/well in 1536-well tissue culture treated black solid bottom plates using a Multidrop dispenser. After the assay plates were incubated at a 37 C/5% CO2 incubator for 5 hours, 23 nL of compounds dissolved in DMSO, positive and negative controls was transferred to the assay plate by a pintool work station. The plates were incubated at 37 C for 40 hours. The fluorescence intensity were measured at 0h, 8h, 16h, 24h, 32h and 40h time points using ViewLux plate reader during compound treatment.
Potency means the concentration at half of the fitted maximal effect.

Compound	Potency
OCCCCCCCl	inactive
Nc1ccc(C(=O)OCC(O)CO)cc1 (stereo not given)	inactive
CC1CCC(C(C)(C)S)C(=O)C1 (stereo not given)	inactive
Cc1nc2ccccc2c(=O)o1	inactive
NC(=O)C1(N2CCCCC2)CCN(CCCC(=O)c2ccc(F)cc2)CC1	inactive
COc1ccc(NS(=O)(=O)c2ccc(N)cc2)nn1	inactive
Cn1c(=O)c2c(ncn2CC2OCCO2)n(C)c1=O	inactive
CCCCCC1Nc2cc(C(F)(F)F)c(S(N)(=O)=O)cc2S(=O)(=O)N1 (stereo not given)	inactive
CC1(N)CCC(C(C)(C)N)CC1 (stereo not given)	inactive
CC(=O)c1ccc(OCC(=O)N2CCCCC2)cc1	inactive
CCC(C)N (stereo not given)	inactive
Cc1ncc([N+](=O)[O-])n1CC(O)CCl (stereo not given)	inactive
F[Si-2](F)(F)(F)(F)F	inactive
CN[C@@H]1[C@@H](O)[C@@H](O[C@@H]2[C@H](O)[C@H](O[C@H]3OC(CN)=CC[C@H]3N)[C@@H](N)C[C@H]2N)OCC1(C)O (stereo not given in full)	inactive
O=C(O)/C=C/c1ccccc1	inactive
OC(CCN1CCCCC1)(c1ccccc1)c1ccccc1	inactive
C=COCCOCCOC=C	inactive
CCCCOC(=O)C(=O)OCCCC	inactive
COc1ccc(N=Nc2cc(C)c(N=Nc3ccc(S(=O)(=O)O)cc3)cc2OC)cc1	inactive
COC(/C=C(\C)CCC=C(C)C)OC	inactive

Compound	Potency
COc1cc2c(Nc3ccc(Br)cc3F)ncnc2cc1OCC1CCN(C)CC1	inactive
CC(C)COC(=O)CC(C(=O)OCC(C)C)S(=O)(=O)O (stereo not given)	inactive
CCCCCCCC/C=C\CCCCCCCC(=O)OC[C@@H](O)[C@H]1OC[C@H](O)[C@H]1O	inactive
CCCCCCCCCCC	inactive
O=S(=O)(O)SSS(=O)(=O)O	inactive
C=CCOc1c(Br)cc(C(C)(C)c2cc(Br)c(OCC=C)c(Br)c2)cc1Br	inactive
CCN(CC)C(=O)C1CN2CCc3cc(OC)c(OC)cc3C2CC1OC(C)=O (stereo not given)	inactive
Cc1ccccc1C	inactive
CC(C)(c1ccc(Oc2ccc3c(c2)C(=O)OC3=O)cc1)c1ccc(Oc2ccc3c(c2)C(=O)OC3=O)cc1	inactive
COc1ccc(/C=N/NC(=O)c2ccncc2)cc1OC	inactive
CCOc1ccc(NC(=O)OC(C)C)cc1OCC	inactive
CO/N=C(/C(=O)N[C@@H]1C(=O)N2C(C(=O)O)=C(Cn3nnc(C)n3)CS[C@H]12)c1csc(N)n1	inactive
CCCCC/C=C/CC(=O)OC	inactive
CC(CC(=O)O)CC(C)(C)C (stereo not given)	inactive
CCCCCCCCCCCCCCCCCCN(C)C	inactive
O=C(/C=C/c1ccccc1)NCCO	6.01 µM (active)
CCCCCCCCC(=O)OCC	inactive
Cc1cc(O)c2c(c1)C(=O)c1cccc(O)c1C2=O	inactive
C=C(C)C(=O)OC1CC(C)CC(C)(C)C1 (stereo not given)	inactive
CCOC(=O)CCCCCCCCC(=O)OCC	inactive
